# Experimental data taken from PubChem BioAssay (NCATS).
# Results filed as inconclusive are left out. Values without a mark were called inactive. The source made the active and inactive calls. Calls follow the shape of the dose curve; as a rule, active = well fitted inhibition curve with a large enough effect; inconclusive = small, poorly fitted or top-dose-only effect; inactive = flat fitted curve, though single readings scatter.
# Assay: P-glycoprotein substrates identified in KB-8-5-11 adenocarcinoma cell line, qHTS therapeutic library screen (AID 1346987); also: nearly all actives have a fitted effect of over 65% in size
# Details: KB-8-5-11 (P-gp overexpressing) viability, CellTiter-Glo, 72 h; series mostly up to 44.5 µM; activity change, negative = cytotoxicity: at the top concentration
# Method in brief: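 KB-8-5-11: colchicine-selected sub-line of KB-3-1 over-expressing P-gp; assay medium lacked colchicine. 72 h drug exposure at 37 degree C, CellTiter-Glo.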
# % is scaled to controls: 0 for no effect and ±100 for the full control effect; potency is read from the fitted curve at half-maximal effect.
Structure (SMILES),"activity change, negative = cytotoxicity",Potency,outcome
C=C1CCC2C(C)(C)C(O)CCC2(C)C1CCC(C)CCOC(C)=O (stereo not drawn),-0.883%,–,–
Cc1cc(Nc2ccc(NC(=O)c3ccc(Nc4ccnc5ccccc45)cc3)cc2)nc(N)n1,-46.3%,–,–
FC(F)(F)c1ccc(Nc2nc(-c3c(C(F)(F)F)nc4ccccn34)cs2)cc1,–,0.461 µM (active),–
Nc1nc(-n2cc(C(=O)O)c(=O)c3cc(F)c(N4CC(O)C4)c(Cl)c32)c(F)cc1F,-8.8%,–,–
CCNCc1nc2c(N)nc3ccccc3c2n1CC(C)(C)O,7.86%,–,–
O=C(O)c1cc(I)ccc1NC(=O)[C@H](Cc1ccccc1)NCc1ccccc1,6.68%,–,–
COc1cc(Br)c(Nc2nc(-c3c(C)nc4ncccn34)cs2)c(Br)c1,–,2.31 µM (active),–
C[C@H]1CC[C@@]2(OC1)O[C@H]1CC3C4CC[C@H]5C[C@@H](O)[C@H](O)C[C@]5(C)C4=CC(=O)[C@]3(C)[C@H]1[C@@H]2C (stereo partly drawn),-14.6% [at 17.3 µM],–,–
NC(=O)[C@H]1CCS[C@@H]2C[C@]3(CCCN3C(=O)Cc3ccc(NC(=O)COc4ccc(Cl)cc4Cl)cc3)C(=O)N12,–,20.6 µM (active),–
Cc1ccc(S(=O)(=O)c2ccc([N+](=O)[O-])o2)cc1,–,4.61 µM (active),–
Cc1oc2ccccc2c1CNC(=O)NCc1cccs1,-6.09%,–,–
C[C@@H]1C(=O)OC[C@H]2C(C(=O)O)=C[C@@H]3CC(C)(C)C[C@]312,1.48%,–,–
CC(C)=CCC[C@](C)(O[C@@H]1O[C@H](CO)[C@@H](O)[C@H](O)[C@H]1O)[C@H]1CC[C@]2(C)[C@@H]1[C@H](O)CC1[C@@]3(C)CC[C@H](O)C(C)(C)C3[C@@H](O[C@@H]3O[C@H](CO)[C@@H](O)[C@H](O)[C@H]3O[C@@H]3OC[C@@H](O)[C@H](O)[C@H]3O)C[C@]12C (stereo partly drawn),-2.05% [at 9.29 µM],–,–
COC(=O)CC1CC(c2ccc(O)cc2)=NO1 (stereo not drawn),-16.5%,–,–
COc1cc(N2CCC(N3CCN(C)CC3)CC2)ccc1Nc1ncc(Cl)c(-c2c[nH]c3ccccc23)n1,–,0.517 µM (active),–
OC[C@H]1O[C@@H](OCCc2ccc(O)cc2)[C@H](O[C@@H]2OC[C@](O)(CO)[C@H]2O)[C@@H](O)[C@@H]1O,–,–,inactive [at 17.3 µM]
CC(C)C(CO)Nc1nc(Nc2ccc(C(=O)O)c(Cl)c2)c2ncn(C(C)C)c2n1 (stereo not drawn),-3.56%,–,–
COc1c(Nc2ncc(Cl)c(N[C@H]3[C@@H](C(N)=O)[C@@H]4C=C[C@H]3C4)n2)ccc2c1CC[C@@H](N1CCOCC1)CC2,–,8.2 µM (active),–
Cc1ccccc1C#Cc1ccc(CCC(=O)O)cc1,-7.83%,–,–
CC[C@@H](N)CNc1ccnc(-c2cc(-c3cnn(C)c3)ccc2O)n1,–,5.17 µM (active),–
CC(Cc1cc2c(c(C(N)=O)c1)N(CCCO)CC2)NCCOc1ccccc1OCC(F)(F)F (stereo not drawn),–,–,inactive
CCC1C(=O)N(C)c2cnc(Nc3ccc(C(=O)NC4CCC(N5CCN(CC6CC6)CC5)CC4)cc3OC)nc2N1C(C)C (stereo not drawn),–,0.291 µM (active),–
CC1(C(=O)O)CCCC2(C)C3=CCC4CC3(CCC12)CC4CO (stereo not drawn),-6.69%,–,–
CC1(CCOC2OC(CO)C(O)C(O)C2O)CCC23OC2(C1)C(O)CC1C(C)(C(=O)O)CCCC13C (stereo not drawn),–,–,inactive [at 17.3 µM]
CC1CCC2(OC1)OC1CC3C4CCC5C[C@@H](O[C@@H]6O[C@H](CO[C@@H]7OC[C@@H](O)[C@H](O)[C@H]7O)[C@H](O)[C@H](O)[C@H]6O)CC[C@]5(C)C4CC[C@]3(C)C1C2C (stereo partly drawn),–,–,inactive [at 17.3 µM]
O=C(O)C1CN(Cc2ccc(-c3nc4cc(Cc5ccccc5F)ccc4s3)c(F)c2)C1,0.617% [at 9.29 µM],–,–
COC(=O)Cc1cc2c(c([N+](=O)[O-])c1)N(C(=O)CC[C@H](N)C(=O)O)CC2,–,–,inactive
CCC(C)C(=O)O[C@H]1CCC=C2C=C[C@H](C)[C@H](CC[C@@H](O)C[C@@H](O)CC(=O)O)[C@H]21 (stereo partly drawn),-12.2% [at 17.3 µM],–,–
